± gives the standard deviation of the averaged measurements.

The test deals with MDA-MB-231. The test can be described thus: kynurenine production, fold change vs DMSO IFNg/TNF control; higher = more kynurenine produced (less inhibition). Particulars: pre-treatment time: 18 h then 24 h IFNg/TNF. The essentials: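 MDA-MB-231 cells were seeded in 96-well plates at 7 × 10^4/well and, 24 h later, pre-treated for 18 h with each natural product in 0.1% DMSO. They were then stimulated for 24 h at 37°C with IFNγ (1 U/ml) and TNF (6.25 ng/ml). Supernatants were treated with trichloroacetic acid and p-dimethylaminobenzaldehyde and read at 492 nm against 0–100 μM standards. Kynurenine production is expressed as fold change over cytokine-stimulated vehicle wells on the same plate and, in the first screening round, averaged across duplicate plates.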
As to `CC(C)=CCC[C@](C)(O)[C@H]1CC[C@]2(C)[C@@H]1[C@H](O)C[C@@H]1[C@@]3(C)CC[C@H](O)C(C)(C)[C@@H]3[C@@H](O[C@@H]3O[C@H](CO)[C@@H](O)[C@H](O)[C@H]3O[C@@H]3OC[C@@H](O)[C@H](O)[C@H]3O)C[C@]12C` [Notoginsenoside R2] (compound dose: 10 uM), the kynurenine production is 1.24 ± 0.12. The value for `CC(=O)O[C@H]1C(=O)[C@@]2(C)[C@H]([C@H](OC(=O)c3ccccc3)[C@]3(O)C[C@H](OC(=O)[C@H](O)[C@@H](NC(=O)c4ccccc4)c4ccccc4)C(C)=C1C3(C)C)[C@]1(OC(C)=O)CO[C@@H]1C[C@@H]2O` [7-epi-Taxol] (compound dose: 10 uM) was 0.3 ± 0.026; that for `CC(CCC(OC1OC(CO)C(O)C(O)C1OC1OC(CO)C(O)C(O)C1O)C(C)(C)O)C1CCC2(C)C3CC=C4C(CCC(OC5OC(COC6OC(CO)C(O)C(O)C6O)C(O)C(O)C5O)C4(C)C)C3(C)C(O)CC12C` (stereo unspecified) [Mogroside IV] (compound dose: 10 uM) was 1.12 ± 0.23. Consider `C=C1CC[C@@H]2[C@](C)(CO[C@@H]3O[C@H](CO)[C@@H](O)[C@H](O)[C@H]3O)CCC[C@@]2(C)[C@@H]1CCC1=CCOC1=O` [Neoandrographolide] (compound dose: 10 uM), for which the kynurenine production stood at 0.893 ± 0.012. In the case of `CC1(C)CC[C@]2(C(=O)O)CC[C@]3(C)C(=CC[C@@H]4[C@@]5(C)CC[C@H](O[C@@H]6O[C@H](C(=O)O)[C@@H](O)[C@H](O)[C@H]6O[C@@H]6O[C@H](CO)[C@@H](O)[C@H](O)[C@H]6O)C(C)(C)[C@@H]5CC[C@]43C)[C@@H]2C1` [Zingibroside R1] (compound dose: 10 uM), the kynurenine production came out at 1.06 ± 0.15.

`O=C(O)c1cncc(C(=O)O)c1` [3-5-pyridinedicarboxylic acid] (compound dose: 10 uM): the kynurenine production was 0.983 ± 0.025. `C/C1=C\CC[C@]23O[C@H]2[C@@H](OC3=O)c2c(C)coc2C1` [Linderane] (compound dose: 10 uM): the kynurenine production came out at 0.942 ± 0.096.

Regarding `CC12CCC(CC1=O)C2(C)C` (stereo unspecified) [Camphor] (compound dose: 10 uM), the kynurenine production is 0.832 ± 0.21.

Turning to `CC(C)=CCC[C@@H](C)CC=O` [(R)-(+)-Citronellal] (compound dose: 10 uM), the kynurenine production stood at 1.44 ± 0.056. The value for `CC1(C)CC[C@]2(CO)CC[C@]3(C)C(=CC[C@@H]4[C@@]5(C)CC[C@H](O)C(C)(C)[C@@H]5CC[C@]43C)[C@@H]2C1` [Erythrodiol] (compound dose: 10 uM) was 0.842 ± 0.14; that for `O=c1ccoc2cc(O)cc(O)c12` [5.7-dihydroxychromone] (compound dose: 10 uM) was 0.868 ± 0.023. As for `C[C@@H]1O[C@@H](O[C@H]2[C@H](O[C@H]3CC[C@@]4(C)[C@@H](CC[C@]5(C)[C@@H]4CC=C4[C@@H]6CC(C)(C)CC[C@]6(C(=O)O[C@@H]6O[C@H](CO[C@@H]7O[C@H](CO)[C@@H](O[C@@H]8O[C@@H](C)[C@H](O)[C@@H](O)[C@H]8O)[C@H](O)[C@H]7O)[C@@H](O)[C@H](O)[C@H]6O)CC[C@]45C)[C@]3(C)CO)OC[C@H](O)[C@@H]2O)[C@H](O)[C@H](O)[C@H]1O` [Hederacoside C] (compound dose: 10 uM), the kynurenine production was determined as 1.25 ± 0.18. The value for `COC(=O)[C@]1(C)CC[C@]2(C(=O)O[C@@H]3O[C@H](CO)[C@@H](O)[C@H](O)[C@H]3O)CC[C@]3(C)C(=CC[C@@H]4[C@@]5(C)C[C@H](O)[C@H](O[C@@H]6OC[C@@H](O[C@@H]7O[C@H](CO)[C@@H](O)[C@H](O)[C@H]7O)[C@H](O)[C@H]6O)[C@@](C)(CO)C5CC[C@]43C)[C@H]2C1` (stereo partly specified) [Esculentoside H] (compound dose: 10 uM) was 0.825 ± 0.099; that for `C[C@@H]1CC[C@]2(C)CC[C@]3(C)C(=CC(=O)C4[C@@]5(C)CC[C@@H](O)[C@](C)(C(=O)O)C5CC[C@]43C)C2[C@H]1C` (stereo partly drawn) [11-Keto-beta-boswellic acid] (compound dose: 10 uM) was 0.94 ± 0.12; that for `CC(C)(O)[C@H]1CC[C@@](C)([C@H]2[C@@H](O)C[C@@]3(C)[C@@H]4C[C@H](O)[C@H]5C(C)(C)[C@@H](O)CC[C@@]56C[C@@]46CC[C@]23C)O1` [Cyclogalegenin] (compound dose: 10 uM) was 0.854 ± 0.064. Turning to `CC(C)=CCC[C@@H](C)CC=O` [Citronellal] (compound dose: 10 uM), the kynurenine production is 1.22 ± 0.043.

These data come from the supplement of paper PMC13094657.
